Compound activity: PubChem BioAssay, several laboratories
The list is not random: actives were taken first. Their share in the collection is about 3.3%.
SMARCA2 act – SMARCA2 function activation, primary screen; MG213 cells, MMTV-luciferase reporter, dexamethasone, overnight; activation, % at 9.1 µM; 1% of 370,000 active; in the data active = activation above about 7.8%
Jurkat NFkB inh – lowers PMA/ionomycin-induced NF-kB signal in Jurkat cells; 0.53% of 330,000 active; PMA/ionomycin-induced NF-kB luciferase reporter, luminescence; inhibition, % at 4 µM; AID 435003; in the data active = inhibition above about 50%
697 NFkB inh – lowers PMA/ionomycin-induced NF-kB signal in 697 B cells. inhibition, % at 4 µM. 697 B-cell NF-kB luciferase reporter, 16 h. 0.33% of 330,000 active; in the data active = inhibition above about 35%
Gli-Sufu block – antagonists of Gli-Sufu signaling. 0.74% of 340,000 active. AID 588413. Sufu-KO-LIGHT fibroblasts, Gli luciferase reporter luminescence. inhibition, % at 5 µM;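 active = inhibition above about 55%, limit read from the data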
esBAF inh – blocks esBAF chromatin remodeling in mouse ES cells | Bmi1-luciferase knock-in reporter, 24 h; 100% = twice the neutral-well signal | reporter increase, % at 12.5 µM | 2% of 350,000 active; in the data active = activation above about 40%; inconclusive = no clear call, values can overlap the other calls;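 also: a rise in the Bmi1 reporter signal indicates esBAF inhibition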
Of the large screens only hits and unclear results are named; the others gave an inactive call.

CCCC#Cc1cnc2c(c1)C(=O)N([C@@H](C)CO)C[C@@H](C)[C@@H](CN(C)C(=O)Cc1cccnc1)O2	none (no result: SMARCA2 act, Jurkat NFkB inh, 697 NFkB inh, Gli-Sufu block)
COCC(=O)Nc1nnc(-c2ccc(C(C)(C)C)cc2)s1	none
COCC1CCCN(C(=O)c2ccc3nc(Cc4cccc(Cl)c4)oc3c2)C1 (stereo not drawn)	esBAF inh 70
Cc1ccccc1OCC(O)Cn1nnc2ccccc21 (stereo not drawn)	esBAF inh 64.8
O=C(O)c1cccc(-c2csc(C(O)c3cccc(Cl)c3)n2)c1 (stereo not drawn)	esBAF inh 48 (no result: Jurkat NFkB inh, 697 NFkB inh, Gli-Sufu block)
COC(=O)[C@@H](C)NC(=O)c1ccc2oc(CCc3ccccc3)nc2c1	esBAF inh 66
CCC(=O)N(C)C[C@@H]1Oc2cc(Br)ccc2S(=O)(=O)N([C@@H](C)CO)C[C@H]1C	none (no result: SMARCA2 act, Jurkat NFkB inh, 697 NFkB inh, Gli-Sufu block)
CCOC(=O)c1cc(C(=O)Nc2ccc(C)c(F)c2)nn1C	esBAF inh 42.5
COc1ccc(-n2c(C)n[nH]c2=O)cc1	none
CCc1ccc(C(=O)CSc2nnc(C3CC3)n2C2CC2)cc1	esBAF inh 40.9
Cc1cc2oc(=O)cc(CN3CCC(C)CC3)c2cc1C	esBAF inh 41
CO[C@@H]1CN(C)C(=O)c2ccc(NC(=O)C3CC3)cc2OC[C@H](C)N(C(=O)C2CCCCC2)C[C@H]1C	none (no result: SMARCA2 act, Jurkat NFkB inh, 697 NFkB inh, Gli-Sufu block)
CCCCOc1ccc(NC(=O)c2cnc(C)cn2)cc1	esBAF inh 58
O=C(C[C@H]1C=C[C@@H](NC(=O)Nc2ccc(F)cc2)[C@H](CO)O1)NCc1ccccn1	none (no result: SMARCA2 act, Jurkat NFkB inh, 697 NFkB inh, Gli-Sufu block)
COc1ccc(Cn2c(-c3ccco3)nc3oc4ccccc4c(=O)c3c2=O)cc1	esBAF inh 68
Cc1c(C(=O)NCC(C)C)sc2nc(-c3ccc(F)cc3)cn12	esBAF inh 50
C[C@H](CO)N1C[C@H](C)[C@H](CN(C)Cc2ccccc2C(=O)O)Oc2ncc(C3=CCCC3)cc2C1=O	none (no result: SMARCA2 act, Jurkat NFkB inh, 697 NFkB inh, Gli-Sufu block)
COc1ccc(C#Cc2cnc3c(c2)C(=O)N([C@H](C)CO)C[C@H](C)[C@H](CN(C)C)O3)cc1	none (no result: SMARCA2 act, Jurkat NFkB inh, 697 NFkB inh, Gli-Sufu block)
COCC1CCCN(C(=O)c2cc(COc3ccc4ncccc4c3)on2)C1 (stereo not drawn)	Gli-Sufu block 56
O=C(Nc1nnc(S(=O)(=O)N2CCOCC2)s1)c1cccc(F)c1	esBAF inh 58.1
COc1ccc(Nc2c3c(nc4ccccc24)CCC3)cc1	none
COc1ccc(NC(C)=O)cc1S(=O)(=O)Nc1ccccc1C(=O)NCCc1ccccc1	esBAF inh 55
CCCCc1nc2cc(C(=O)N(C)C3CCOCC3)ccc2o1	esBAF inh 94
COc1ccc(S(N)(=O)=O)cc1C(=O)OCC(=O)N1c2ccccc2NC(=O)C1(C)C	none
COc1cc(C(=O)NCCOc2ccccc2C)c(Br)c(OC)c1OC	none (no result: esBAF inh)
CCc1nnc(NC(=O)/C=C/c2cccs2)s1	esBAF inh 58
CCCCCN(C(=O)CCC(=O)OCc1cccc(Cl)c1)c1c(N)n(CCCC)c(=O)[nH]c1=O	none
C[C@@H]1CCCCO[C@@H](CN(C)C(=O)C2CCCCC2)[C@H](C)CN([C@@H](C)CO)C(=O)c2cc(NC(=O)Nc3ccc(F)cc3)ccc2O1	none (no result: SMARCA2 act, Jurkat NFkB inh, 697 NFkB inh, Gli-Sufu block)
Cc1ccc(C)c(OCc2cc(C(=O)N3CCN(C(=O)c4ccco4)CC3)no2)c1	esBAF inh 80
COc1ccc(CN(C)C[C@H]2Oc3c(NC(=O)C4CCOCC4)cccc3C(=O)N([C@H](C)CO)C[C@@H]2C)cc1	none (no result: SMARCA2 act, Jurkat NFkB inh, 697 NFkB inh, Gli-Sufu block)
O=C(Nc1nccs1)c1sc2cc(Cl)ccc2c1Cl	esBAF inh 57
O=C(Nc1ccc(-c2nnc3n2CCCCC3)cc1)c1ccco1	none (no result: esBAF inh)
Cc1ccc2[nH]c(C(=O)Nc3ccc(F)cc3)cc2c1	esBAF inh 61.9
CNC[C@H]1Oc2cc(C#CC3CCCCC3)ccc2S(=O)(=O)N([C@@H](C)CO)C[C@H]1C	none (no result: SMARCA2 act, Jurkat NFkB inh, 697 NFkB inh, Gli-Sufu block)
Nc1cc(C(=O)OCC(=O)c2ccc(CC(=O)N3CCOCC3)s2)ccc1Cl	none
CCN1CCN(C(=O)c2c(-c3ccccc3)noc2C)CC1	none
c1ccc(-c2nc(-c3ccc(-c4ccon4)s3)no2)cc1	esBAF inh 53
c1ccc2nc3c(nc2c1)OCC1CCCCN31 (stereo not drawn)	esBAF inh 48
C[C@H](CO)N1C[C@H](C)[C@@H](CN(C)C)OCCCC[C@H](C)Oc2ccc(NC(=O)CCC(F)(F)F)cc2C1=O	none (no result: SMARCA2 act, Jurkat NFkB inh, 697 NFkB inh, Gli-Sufu block)
C[C@H](CO)N1C[C@H](C)[C@@H](CN(C)C)Oc2ccc(NS(=O)(=O)c3ccc(F)cc3)cc2CC1=O	none (no result: SMARCA2 act, Jurkat NFkB inh, 697 NFkB inh, Gli-Sufu block)
O=C(Nc1nnc(-c2cccs2)s1)c1cccc(F)c1	esBAF inh 60.0
CCOc1ccc2cc(C#N)c(SCC(=O)N3CCOCC3)nc2c1	none
COc1ccc(C(=O)NNC(=O)CSc2nnc3ccccn23)cc1OC	none
O=C(Nc1ccc(F)cc1F)c1ccc2ncsc2c1	esBAF inh 67
Cc1cccc(N(O)C(=O)Nc2cccc(Cl)c2)c1	esBAF inh 51.1
COc1cc(/C=N/n2cnnc2)ccc1OCc1ccc(C)cc1	esBAF inh 57
CCOC(=O)CSc1nc2ccc(C)cc2cc1C#N	esBAF inh 71
O=C(Nc1ccc2nn(-c3ccccc3)nc2c1)c1ccco1	esBAF inh 62
CC(C)(C)n1ncc2c(=O)n(CC(=O)NC3CCCCC3)cnc21	esBAF inh 44
COc1cccc(NC(=O)CSc2nnc(Cn3cnc([N+](=O)[O-])n3)n2C)c1	none (no result: esBAF inh)
O=C(Nc1ccc(Cl)cc1Cl)c1ccc2ncsc2c1	esBAF inh 59
O=C(Nc1ccc(Br)cn1)c1ccc(Cl)s1	esBAF inh 60
O=C(NCCc1ccccc1F)c1cccc2cccnc12	esBAF inh 66.3
O=C(c1cccc(F)c1)N1CC[C@@H]2[C@H]1c1cc(C#Cc3ccc(F)cc3)ccc1N[C@@H]2CO	none (no result: SMARCA2 act, Jurkat NFkB inh, 697 NFkB inh, Gli-Sufu block)
COCCOc1ccc(C(F)(F)F)cc1Nc1nc2ccccc2o1	esBAF inh 62.4
S=C(NCc1cccnc1)Nc1cccc2ccccc12	none (no result: esBAF inh)
CCCOC(=O)c1ccc(-c2ccc(C=O)o2)cc1	esBAF inh 76
O=C(Nc1sc2c(c1C(=O)O)CCCC2)c1cccs1	esBAF inh 56
CC(=O)c1c(C)[nH]c(C(=O)OCC(=O)c2c[nH]c3ccccc23)c1C	esBAF inh 53.0
COc1ccc(/C=C/c2nc(-c3ccccc3O)n[nH]2)cc1OC	esBAF inh 62
COc1ccc(CCC(=O)Nc2cccc(S(=O)(=O)N3CCCCCC3)c2)cc1OC	none
COc1ccc(C(=O)Nc2cccc3ccccc23)cc1	esBAF inh 51.9
CNC(=O)C[C@@H]1CC[C@H]2[C@@H](COc3ccc(NC(=O)C4CCCCC4)cc3C(=O)N2C)O1	none (no result: SMARCA2 act, Jurkat NFkB inh, 697 NFkB inh, Gli-Sufu block)
Cc1ccccc1S(=O)(=O)N1CC[C@@H]2[C@H](CO)Nc3ccc(-c4ccccc4F)cc3[C@@H]21	none (no result: SMARCA2 act, Jurkat NFkB inh, 697 NFkB inh, Gli-Sufu block)
Fc1ccc(Nc2nc(N3CCOCC3)nc(N3CCOCC3)n2)cc1	none
C[C@H](CO)N1C[C@H](C)[C@H](CN(C)C(=O)CCCN(C)C)OCCCC[C@H](C)Oc2ccc(NC(=O)Nc3ccccc3)cc2C1=O	none (no result: SMARCA2 act, Jurkat NFkB inh, 697 NFkB inh, Gli-Sufu block)
COc1ccc(S(=O)(=O)Nc2ccc3c(c2)C(=O)N([C@@H](C)CO)C[C@@H](C)[C@@H](CN(C)Cc2ccc(C(=O)O)cc2)OCCCC[C@H](C)O3)cc1	none (no result: SMARCA2 act, Jurkat NFkB inh, 697 NFkB inh, Gli-Sufu block)
CN1C(=O)c2cc(NC(=O)C3CC3)ccc2OC[C@H]2O[C@@H](CC(=O)NCC3CCCCC3)CC[C@H]21	none (no result: SMARCA2 act, Jurkat NFkB inh, 697 NFkB inh, Gli-Sufu block)
O=C(Nc1ncccc1O)c1ccc(NS(=O)(=O)c2ccc3[nH]c(=O)[nH]c3c2)cc1	none
